GPR151 activ – activates the human receptor GPR151. 650,000 tested, 1% active. PathHunter beta-arrestin GPR151 cells, luminescence. activation, % at 11.2 µM. Q8TDV0. AID 1508602; in the data active = activation above about 4.9%;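 also: 0% = median of compound wells and 100% = cells with positive control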
Target sequence (Q8TDV0 whole entry, looked up): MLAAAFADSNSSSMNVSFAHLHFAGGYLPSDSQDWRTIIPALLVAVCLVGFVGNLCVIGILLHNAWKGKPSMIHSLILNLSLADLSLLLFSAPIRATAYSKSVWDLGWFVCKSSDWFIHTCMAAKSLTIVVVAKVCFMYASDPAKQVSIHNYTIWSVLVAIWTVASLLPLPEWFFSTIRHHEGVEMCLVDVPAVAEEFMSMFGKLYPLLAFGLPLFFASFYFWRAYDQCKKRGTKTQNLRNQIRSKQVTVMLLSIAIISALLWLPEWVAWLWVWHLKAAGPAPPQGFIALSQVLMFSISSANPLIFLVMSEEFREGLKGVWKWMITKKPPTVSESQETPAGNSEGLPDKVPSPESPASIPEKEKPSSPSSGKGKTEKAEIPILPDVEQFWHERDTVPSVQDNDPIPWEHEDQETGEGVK
FBW7 act – activators of human E3 ligase FBW7. AID 1259310. Q969H0. AlphaScreen FBW7–phospho-cyclin E peptide binding, activator screen. 650,000 tested, 0.13% active. normalized activity (activation), % at 26.1 µM; in the data active = normalized activity above about 1.9%;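 also: purified mutant Fbw7 with reduced substrate affinity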
TEAD-YAP block – TEAD-YAP interaction inhibition. 640,000 tested, 1.4% active. inhibition, % at 9.12 µM. HEK-TIYL cells, TEAD-Gal4/YAP UAS-luciferase luminescence; in the data active = inhibition above about 32%;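 also: 0% = median of test compound wells and 100% = reference inhibitor wells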
MITF inh – blocks human microphthalmia-associated transcription factor; AlphaScreen MITF homodimerization, bead proximity signal; 650,000 tested, 0.91% active; inhibition, % at 2.6 µM; in the data active = inhibition above about 50%;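 also: 0% = vehicle wells with protein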
GPR151 conf act – confirmation of human GPR151 activators. shares compounds with GPR151 activ. GPR151 PathHunter beta-arrestin cells, luminescence, 90 min; % of EA-reagent control over plate median. activation, % at 11.2 µM. 6,700 tested, under 10 active. AID 1508609;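 active = mean percent activation across replicates above the confirmation screen cutoff of 4.91%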
GPR119 counter – counter-screen for GPR151 activators: effect on human GPR119; shares compounds with GPR151 activ; GPR119 PathHunter beta-arrestin cells, luminescence, 90 min; 0 = compound-well median, 100 = enzyme-acceptor control; activation, % at 11.2 µM; 6,700 tested, 0.3% active; AID 1508611;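 active = mean percent activation in the counterscreen above 29.09%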;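 also: counterscreen on off-target GPR119 to flag nonselective hits from the GPR151 activator screen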
* hit, by the source's call; . = not tested or not shown. Only some compounds are listed: those with a hit (about 3.5% of all), similar ones and a draw of the others.

SMILES	GPR151 activ	FBW7 act	TEAD-YAP block	MITF inh	GPR151 conf act	GPR119 counter
CNC(=O)c1ccccc1Nc1cc(NCc2ccccc2)ncc1C(F)(F)F	1	0	22	18	.	.
COc1ccc(C(C)=O)cc1CN(C)C	6.6*	0	-8	5	2	3
CCCCSc1nnc2c(n1)OC(c1ccccc1OCC(=O)OCC)Nc1ccccc1-2 (configuration not stated)	5.1*	0	-23	-5	0	4
CN1CCN(CCCCOc2cccc(C(F)(F)F)c2)CC1	0	0	1	24	.	.
CC(=O)Nc1cccc(N=Cc2cc(Cl)cc(Cl)c2O)c1	5.7*	0	-6	-4	1	9
COCCCNC(=O)CN1C(=O)/C(=C\c2ccccc2Cl)Sc2ccccc21	0	0	-1	2	.	.
COc1ccc(-c2noc(CN3CCN(c4ccccc4)CC3C)n2)c(OC)c1OC (configuration not stated)	4.9*	0	-5	12	1	6
Cc1ccnc(SCC(=O)N2CCc3ccccc32)n1	5.4*	0	-40	-6	0	9
CCC(C(=O)N1CCCCC1)n1ncn2c(cc3occc32)c1=O (configuration not stated)	5.7*	0	-6	6	0	6
CC(=O)c1c(C)[nH]c(C(=O)OCC(=O)Nc2ccc(Br)cc2F)c1C	5.0*	0	7	-8	0	3
CCn1c(C(=O)O)c(CC(=O)Nc2cc(Cl)ccc2OC)c2ccccc21	5.4*	0	2	-1	-1	-11
CCCN1C(=O)C(O)(CC(=O)c2ccccc2OC)c2cc(Br)ccc21 (configuration not stated)	0	0	8	7	.	.
COc1ccccc1-c1coc2cc(OC(=O)C(C)(C)C)ccc2c1=O	6.9*	0	8	17	1	-3
OCCOCCNc1ncnc2ccc(I)cc12	5.4*	1	8	10	0	-4
Cc1cccc(NC2SC(=O)N(c3ccc(F)cc3)C2=O)c1 (configuration not stated)	5.6*	0	-27	16	0	-12
COc1ccc(NC(=O)c2ccc3c(-n4ccnc4)c4c(nc3c2)CCCC4)cc1OC	3	0	9	4	.	.
CCCC(Oc1ccc(Br)cc1)C(=O)NN (configuration not stated)	0	0	10	-7	.	.
Cc1cc([N+](=O)[O-])ccc1N1C(=O)C2CC=C(Cl)CC2C1=O (configuration not stated)	5.6*	0	2	9	1	-3
CCOC(=O)C1(Cc2cccc(OC)c2)CCN(CCO)CC1	7.9*	0	3	15	0	6
CCCCCNC(=O)c1c[nH]c2ccc(S(=O)(=O)N(C)c3ccc(Br)cc3)cc2c1=O	-2	0	0	8	.	.
Cc1ccc(N2C(=O)CN(S(C)(=O)=O)CC2(C)C(=O)NC2CCCCC2)cc1C (configuration not stated)	5.1*	0	1	3	1	-9
CCOC(=O)c1c(NC(=O)CNCC(O)CO)sc(C)c1C (configuration not stated)	5.3*	0	-16	-11	1	5
CCCNc1cc(Nc2ccncn2)nc(N)n1	18*	0	-4	2	0	3
COc1ccc(-n2cc(-c3ccccc3)c3c(NCCc4ccc(OC)c(OC)c4)ncnc32)cc1	5.1*	0	3	7	0	12
COc1ccc(-c2cc(C(=O)Nc3ccc(OC)cc3OC)no2)cc1	0	0	6	6	.	.
SMILES	GPR151 activ	FBW7 act	TEAD-YAP block	MITF inh	GPR151 conf act	GPR119 counter
O=C(Nc1ccc2c(c1)C(=O)NC2=O)c1ccc(Br)o1	-2	0	-7	23	.	.
O=C(Cn1cc(/C=C2\SC(=S)NC2=O)c2ccccc21)NCc1cccs1	6.8*	0	6	7	1	-3
O=C(COC(=O)c1cc(=O)c2ccccc2o1)NN(c1ccccc1)c1ccccc1	-1	0	2	15	.	.
COc1ccc(C2c3c(n[nH]c3C)C(=O)N2c2ccc(C)cc2)c(OC)c1 (configuration not stated)	0	0	-1	9	.	.
C/C(=N\NC(N)=O)c1c(O)c2ccccc2oc1=O	7.4*	0	6	-3	0	5
Cc1cc(-n2c(C)nc3ncccc3c2=O)ccc1NC(=O)C1CCCC1	2	0	11	0	.	.
Cc1ccc(C)c(CN2CCc3nnc(CCNC(=O)COc4ccccc4)n3CC2)c1	8.8*	0	15	6	1	6
O=C1C(=O)N(CCCN2CCOCC2)C(c2cccnc2)/C1=C(/O)c1ccc(F)cc1 (configuration not stated)	0	0	-3	-12	.	.
Cc1ccc(S(=O)(=O)CCC(=O)OCC(=O)c2ccc3c(c2)OCCO3)cc1	3	0	0	-1	.	.
Cc1ncc([N+](=O)[O-])n1S(=O)(=O)c1ccccc1	0	0	11	11	.	.
CCOC(=O)c1c(NC(=O)COc2ccc(C(C)C)c(C)c2)sc2c1CCCC2	0	0	7	-5	.	.
O=C(O)c1cccc(N2C(=O)/C(=C\c3ccc(O)c([N+](=O)[O-])c3)SC2=S)c1	-1	0	-3	-5	.	.
NC(C(=O)N1CCN(c2ccc3cnccc3c2)CC1)c1ccc(-c2ccccc2)cc1 (configuration not stated)	7.5*	0	-4	12	0	2
CC(C)N(CCNC1CCS(=O)(=O)C1)C(C)C (configuration not stated)	8.4*	0	-3	6	0	9
CCn1c(=NC(=O)c2ccco2)sc2cccc(OC)c21	5.0*	0	7	-2	0	-2
CC(C)CC(c1nnnn1Cc1ccc(F)cc1)N1CCN(C)CC1 (configuration not stated)	2	0	3	8	.	.
O=C(CCN1C(=O)/C(=C\c2cccs2)SC1=S)N1CCCC1	6.0*	-1	21	5	-1	-8
Cc1sc2nc(C(C)C)n3c(=O)n(Cc4ccccn4)nc3c2c1C	13*	0	-2	-3	-1	1
Cc1ccc(N2C(=O)SC(Nc3ccc(F)cc3)C2=O)cc1 (configuration not stated)	5.4*	0	-14	7	0	-9
COc1ccc(-c2c(C)oc3cc(O)ccc3c2=O)cc1	1	0	1	-4	.	.
COc1ccc(-n2cc(-c3cc4ccccc4oc3=O)[nH]c2=S)cc1	0	0	17	5	.	.
COc1cc(C)ccc1OCc1cc(C(=O)N2CCSCC2)no1	6.0*	0	-76	-7	0	0
Cc1ccc(C)c(NC(=S)NC2CC(C)(C)NC(C)(C)C2)c1	1	0	-8	-13	.	.
Cc1ccc(N=Cc2cccc(O)c2O)cc1F	-1	0	5	-1	.	.
